High-throughput results deposited in PubChem by several laboratories.
tim10-1 inh: growth inhibitors of tim10-1 mutant yeast; S. cerevisiae tim10-1 ts strain growth, BacTiter-Glo, 24 h; hit rate 2.2% among 330,000; AID 463190; inhibition, % at 20 µM;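 active = inhibition of at least 40%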;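 also: mutant grown at 25 °C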
tim23-1 inh: inhibits growth of tim23-1 mutant yeast; S. cerevisiae tim23-1 growth, BacTiter-Glo luminescence, 24 h; hit rate 1.3% among 330,000; inhibition, % at 20 µM;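 active = growth inhibition of the mutant yeast at or above 50%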;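 also: temperature-sensitive mutant grown at 25 °C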
PfHsp90 yeast 2: inhibits growth of yeast expressing Plasmodium falciparum Hsp90; hit rate 0.32% among 310,000; AID 504621; inhibition, % at 9.4 µM; S. cerevisiae expressing PfHsp90, BacTiter-Glo ATP, 48 h; yeast lacking PDR1 and PDR3 efflux regulators;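 active = every replicate shows inhibition above about 80%, whatever the replicate mean, limit read from the data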
TIM10 inh: growth inhibitors of TIM10 yeast strain | S. cerevisiae TIM10 strain growth, BacTiter-Glo luminescence, 24 h | inhibition, % at 10 µM | hit rate 1.4% among 330,000 | AID 463195;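 active = inhibition of 40% or more at the single tested concentration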;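 also: wild-type TIM10 isogenic control strain grown at permissive 25 °C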
SKKanGAS inh: blocks kanamycin growth of S. pyogenes SKKanGAS strain | BacTiter-Glo, 6 h | inhibition, % at 7.5 µM | hit rate 1.3% among 300,000 | AID 1662;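 active = mean replicate score, as percent of positive control median, at least 50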;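 also: strain carries kanamycin resistance gene driven by streptokinase promoter and grows in 40 µg/ml kanamycin; loss of luminescence reflects streptokinase promoter inhibition or plain growth inhibition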
NALP3 yeast inh: inhibitors of NALP3 inflammasome in yeast; AID 2825; Yeast reconstituted NLRP3/ASC/caspase-1, beta-gal luminescence, 24 h; hit rate 0.39% among 330,000; inhibition, % at 10 µM;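 active = inhibition of 50% or more; inactive = inhibition below 50%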
tim10-1 confirm: tim10-1 yeast growth inhibition, confirmed; inhibition, % at 20 µM; AID 463213; hit rate 56% among 7,400; S. cerevisiae tim10-1 ts strain growth, BacTiter-Glo, 24 h; shares compounds with tim10-1 inh;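 active = inhibition of yeast growth at or above a set limit in either of two repeat tests at 20 µM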;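 also: tim10-1 mutant grown at permissive 25 °C to find synthetic lethal compounds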
TIM10 conf: confirmation of TIM10 yeast growth inhibitors | shares compounds with TIM10 inh | S. cerevisiae tim10 strain growth, BacTiter-Glo luminescence, 24 h | inhibition, % at 10 µM | hit rate 63% among 4,600 | AID 463215;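 active = inhibition of yeast growth at or above a set limit in either of two replicates at 10 µM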; also: this counterscreen used the strain with wild-type TIM10
tim23-1 confirm: confirmation of tim23-1 mutant yeast growth inhibitors; shares compounds with tim23-1 inh; S. cerevisiae tim23-1 growth, BacTiter-Glo luminescence, 24 h; inhibition, % at 20 µM; hit rate 83% among 4,400; AID 463218;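 active = inhibition above about 39% in either of two replicate wells at 20 µM, limit read from the data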;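 also: temperature-sensitive tim23-1 mutant grown at 25 °C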
A number is an active result; n = inactive; x = no result shown. Most compounds without a hit are left out; they make up all but 4.5% or so of the library.

SMILES | tim10-1 inh | tim23-1 inh | PfHsp90 yeast 2 | TIM10 inh | SKKanGAS inh | NALP3 yeast inh | tim10-1 confirm | TIM10 conf | tim23-1 confirm
O=C1Nc2ccc(Br)cc2/C1=C/C1CC=CCC1 (configuration not stated) | 59 | 59 | 103 | 59 | n | n | 50 | 71 | n
Cn1cccc1CC(=O)NNC(=O)Nc1ccc(Cl)cc1 | n | n | n | n | n | n | x | x | x
CC(=O)Nc1ccc(S(=O)(=O)NCCc2ccccn2)cc1 | n | n | n | n | n | n | x | x | x
CCc1nc2ccccc2c(=O)n1NC(=O)c1c(O)c2ccccc2n(CC)c1=O | n | n | x | n | n | n | x | x | x
CCc1c(C)nc(Nc2nc(C)c3cc(OC)ccc3n2)[nH]c1=O | 41.7 | 53.1 | n | 45.6 | n | n | 31.3 | n | 52.1
COc1ccccc1C/C(N)=N/OC(=O)c1cccc([N+](=O)[O-])c1C | 46.2 | 77.8 | n | 83.4 | n | n | 32.6 | n | 73.8
CSc1ccccc1Nc1ncnc(N)n1 | n | n | n | n | n | n | x | x | x
Cc1ccc(NC(=O)CN(C)C(=O)c2cc(-c3ccccc3)nn2-c2ccccc2)cc1 | n | n | n | n | x | n | x | x | x
COC(=O)/C(=C1/Oc2cc(C)oc(=O)c2S1)C(F)(F)F | 57.0 | 62.1 | n | 41.2 | n | n | 38.9 | 41.0 | 68.8
CSc1nnc2c3cc(F)ccc3n(C)c2n1 | 48 | 51 | 83 | 77 | n | n | 61 | 81 | 50
COc1nc(N)nc2nc[nH]c12 | n | n | n | n | n | n | x | x | x
CCn1c(O)c(/C=C2\C=NN=C2c2ccccc2)sc1=S | 51.4 | 50.3 | n | n | n | n | 32.5 | x | 53.6
COc1ccccc1C/C(N)=N/OC(=O)COc1cccc2ccccc12 | 58 | 65 | x | 74 | n | n | 64 | 62 | 73
Oc1c(Br)cc(C2N=C(c3ccccc3)NO2)cc1Br (configuration not stated) | 44 | 67 | n | n | n | n | 58 | x | 68
CC(=O)Nc1cccc(NC(=O)CSc2nc(=O)n(CCCN3CCOCC3)c3c2CCC3)c1 | n | n | n | n | n | n | x | x | x
CCC(=O)NC(=S)NNC(=O)c1ccccc1[N+](=O)[O-] | 45 | 56 | n | 53 | n | n | 76 | 60 | 64
CCCCCCCCNC(=O)/C(C#N)=C/c1ccccc1[N+](=O)[O-] | 50 | 83 | 110 | 64 | n | n | n | 70 | 47
Cc1cccc(N2CCN(C(=O)C3(S(=O)(=O)c4ccc(Cl)cc4)CC3)CC2)c1C | n | n | n | n | n | n | x | x | x
O=C(Cc1ccc(Br)cc1)NCCc1ccc(Cl)cc1Cl | n | n | n | n | n | n | x | x | x
CCOC(=O)C1=C(CC)Nc2ccccc2N=C1NC(=O)c1cc(C)on1 | n | n | n | n | x | n | x | x | x
CC(C)c1ccc(NC(=O)C2C3C=CC4(O3)C2C(=O)N(CCCN2CCOCC2)C4C(=O)NC2CCCCC2)cc1 (configuration not stated) | n | n | n | n | n | n | x | x | x
N/C(=N\OC(=O)c1ccc(Cl)cc1)c1[nH]ncc1Br | 66 | 60 | n | 43 | n | n | 63 | 37 | 59
CNC(=O)c1c(I)c(C(=O)NCC(=O)Nc2c(I)c(C(=O)O)c(I)c(C(=O)NCCO)c2I)c(I)c(N(C)C(C)=O)c1I | n | n | n | n | x | n | x | x | x
Cc1ccc(/C(N)=N/OC(=O)c2cc(-c3ccccc3)nc3ccccc23)cc1 | 70 | 84 | n | 86 | n | n | 64 | 86 | 80
Oc1ccc2ccccc2c1N=Nc1ccccn1 | 51.8 | 52.4 | 124.7 | n | n | n | 45.9 | x | 58.8
SMILES | tim10-1 inh | tim23-1 inh | PfHsp90 yeast 2 | TIM10 inh | SKKanGAS inh | NALP3 yeast inh | tim10-1 confirm | TIM10 conf | tim23-1 confirm
Fc1cccc(-n2cc(-c3ccccc3)c3c(=S)nc[nH]c32)c1 | 40 | 55 | n | n | 84 | n | 32 | x | 48
COc1ccc(-c2cc(-c3cc(OC)ccc3O)[nH]n2)cc1 | 44.4 | 59.1 | x | 51.3 | n | n | 29.0 | 41.7 | 60.9
CN1CCN(C(c2ccc(C(F)(F)F)cc2)c2cc(Cl)c3cccnc3c2O)CC1 (configuration not stated) | 43 | 66 | x | 53 | 104 | n | 36 | n | 70
O=C(Nc1ccccc1N1CCOCC1)c1cccc2c(Br)cccc12 | n | n | n | n | n | n | x | x | x
CCCn1c(NC(=O)c2cccc(S(=O)(=O)N3CCCC3)c2)nc2ccccc21 | 41 | 50 | n | n | 64 | n | n | x | 58
CCC(=O)NC(=S)NNC(=O)c1ccc(OC)cc1 | n | n | x | n | n | n | x | x | x
CC(=O)N(C(C)=O)N1C(=O)/C(=C/c2ccc(Cl)cc2)SC1=S | 64 | 75 | 114 | 57 | n | n | 58 | 80 | 39
Cn1c(O)c(/C=C2\C=NN=C2c2ccccc2)sc1=S | 57.5 | 65.4 | n | 42.4 | n | n | 42.4 | 42.4 | 57.2
COc1ccc(NC(=O)NS(=O)(=O)c2ccc(C)cc2)cc1OC | n | n | n | n | x | n | x | x | x
O=C(Nc1ccc(Br)c(C(F)(F)F)c1)c1ccc(C(F)(F)F)cc1 | 45 | 81 | x | 72 | 106 | n | 48 | 81 | n
Cc1cc(C)cc(OCC(=O)Nc2cnn(CCCC(=O)O)c2)c1 | n | n | n | n | n | n | x | x | x
COc1ccc(C(=O)NCCS(=O)(=O)N2CCC3(CC2)OCCO3)cc1 | n | n | n | n | n | n | x | x | x
CN=C1S/C(=C\c2ccc(Cl)cc2)C(=O)N1C | n | n | n | n | n | n | x | x | x
O=C(NC(=S)NCCN1CCOCC1)c1ccc(Cl)cc1Cl | n | n | n | n | n | n | x | x | x
Cc1ccc(S(=O)(=O)c2c(C)nn(C(C)(C)C)c2OC(=O)c2ccc(Br)o2)cc1 | 50 | 70 | n | 42 | n | n | 37 | 35 | 49
CCN(CC)CCn1nc2c3c(cccc3c1=O)-c1ccccc1-2 | n | n | n | n | x | n | x | x | x
COc1ccc(NC(=O)c2ccc([N+](=O)[O-])o2)cc1 | 64 | 59 | n | 41 | n | n | 45 | 43 | 58
CCOC(=O)c1sc(NC(=O)c2ccncc2)c(C#N)c1C | n | n | n | n | n | n | x | x | x
COCCC(=O)NC12CC3CC(CC(C3)C1)C2 | n | n | x | n | n | n | x | x | x
CC(NC(=O)CN1C(=O)NC(C)(c2cccc3ccccc23)C1=O)c1ccccc1 (configuration not stated) | n | n | n | n | n | n | x | x | x
